Bioassay records as filed in PubChem.
The full list was thinned out, with hits kept by preference.
Pf Dd2 inh = Plasmodium falciparum Dd2 growth inhibition | P. falciparum Dd2 growth, SYBR Green, 72 h | Potency, µM (highest dose often 28.9 µM), usual class: inhibitors | 4.3% of 120,000 active | AID 1347417; active means well fitted inhibition curve with a large enough effect; further: nearly all actives have a fitted effect of over 65% in size
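Readout: SYBR Green fluorescence, 485 nm excitation, 535 nm emission, after ~16 h lysis at 37C. Before that, Dd2-infected red cells (2.5% hematocrit) grew 72 h with compound, 29 uM top final concentration.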
Of the large screens only hits and unclear results are named; the others gave an inactive call.

O=C(CCN1CCCC1=O)NC1CCCN(CCCc2ccccc2)C1 (stereo not given)	none
COc1ccc(-c2ccc(NS(=O)(=O)c3ccccc3Cl)cc2)nn1	Pf Dd2 inh 11µM
CCOC(=O)c1[nH]c(C)c(CCC(=O)N2CCN(c3cccc(C)c3C)CC2)c1C	Pf Dd2 inh 0.355µM
CC(=O)N(C1CC1)C1CCOC2(CCN(C(=O)c3cn[nH]c3-c3ccccc3)CC2)C1 (stereo not given)	none
C[C@H]1[C@@H]2[C@@H](O)C([C@H](C)C(=O)NCCN3CCOCC3)CC[C@@]2(C)CC[C@@H]1NC(=O)c1cnccn1 (stereo not given in full)	none
CCn1nc(C(C)C)cc1C(=O)N1C[C@@H]2CCN(C)C[C@]2(C(=O)O)C1	none
COC(=O)[C@@H]1Cc2ncn(Cc3ccc(OC)cc3)c2CN1C(=O)c1ccc(C#N)cc1	none
Cc1nn(CCC#N)c(C)c1[C@@H]1C=C[C@@H](NC(=O)NC(C)C)C1	none
CCOc1ccc(CCNC(=O)c2cc3c(=O)n(CC)c4ccccc4c3s2)cc1OCC	none
O=C(O)COc1ccc(-c2nccc3c2C(=O)N(Cc2c[nH]c4ccccc24)CC(CNC(=O)Cc2ccccc2)O3)cc1 (stereo not given)	none
COc1ccccc1CN1CCN(C(=O)c2ccc(CCC(C)(C)O)cc2)CC1	none
Cc1cn2nc(C(=O)N3CCCC3)cc2c(N(C)Cc2ccccc2)n1	none
COc1ccc(NC(=O)c2nnn(Cc3ccccc3C)c2N)c(OC)c1	Pf Dd2 inh 1.1µM
CCOC(=O)c1cc(OC(=O)c2ccc(OC)cc2)n(-c2ccccc2)n1	none
COc1ccccc1CN1CCc2nc(C(=O)N3CCOCC3)oc2CC1	none
COCCN1Cc2nc(OCc3ccc(F)cc3)ccc2OCC1=O	none
NCCc1ccc(CN2CCC(Oc3ncccn3)CC2)cc1	none
O=C1[C@H]2CN(Cc3ccc(OC(F)(F)F)cc3)C[C@H]2C(=O)N1Cc1ccc2c(c1)OCO2	none
COc1cccc(S(=O)(=O)N2CCCC(CO)CCNC(=O)CC2)c1 (stereo not given)	none
CCOC(=O)C1(Cc2ccc(OC)cc2)CCN(C(=O)c2cccc(Cl)c2)CC1	none
COc1cc(C2CC(=O)Nc3c2c(C)nn3-c2nc(C)cc(C)n2)cc(OC)c1O (stereo not given)	none
O=C1NCc2ccccc2CC12CCCN2Cc1ccc(Cl)cc1 (stereo not given)	none
COC(=O)c1scc(-c2ccc(C)cc2)c1S(=O)(=O)Nc1ccc(F)cc1F	none
CC(C)NC(=O)CN1CN(c2ccccc2)C2(CCN(C(=O)NCc3ccccc3)CC2)C1=O	none
C[C@@]1(O)CCN(C(=O)CN)C[C@@H]1Cc1ccccc1	none
CCNC(=O)N1CCCCCNC(=O)CC1c1ccccc1 (stereo not given)	none
CC(=O)N(Cc1cccnc1)c1nc2ccc(F)cc2s1	none
COc1ccc2cc1Nc1ccc(cc1)C[C@H](NCC1CC1)C(=O)N(C)[C@@H](C(=O)Nc1ccccc1)C2	Pf Dd2 inh 3.98µM
Cc1nn(-c2ccccc2)c(Oc2ccc(F)cc2F)c1CCC(=O)NC1CC1	none
CC(C)(C)OC(=O)N1CCC(c2c(C(=O)NCc3ccccc3)cnn2-c2ccccc2)CC1	none
COc1ccc(-c2nc3c(c(=O)[nH]2)CCN(C(=O)c2ccccc2)C3)cc1	none
Cc1[nH]ncc1CNC(=O)C1CCCN(Cc2ccncc2)CCC(=O)NCC1 (stereo not given)	none
O=C1CCN(C(=O)C2(c3ccccc3)CC2)CCCCCCN1	none
O=C1CC(c2ccccc2)N(C(=O)CNC(=O)c2cc(CN3CCOCC3)on2)CCCCCN1 (stereo not given)	none
CNC(=O)N1CCC(c2nc(CCOc3ccc(F)cc3)no2)C1 (stereo not given)	none
OC(c1cc2n(n1)CCN(c1ncc(C(F)(F)F)cc1Cl)C2)C1CC1 (stereo not given)	none
Cc1ccccc1CNC(=O)C1(c2ccc(NS(C)(=O)=O)cc2)CCCCC1	none
CC(C)NC(=O)c1coc(COc2ccc3c(c2)C(c2cccc(F)c2)N(C(=O)C2CC2)CC3)n1 (stereo not given)	none
COc1ccc(CCN2CCC(CN(C)C(=O)C3CCCCO3)CC2)cc1 (stereo not given)	none
Fc1ccc2cnc(N3CCC(N[C@H]4C[C@@H]5OCC[C@H]45)CC3)nc2c1	Pf Dd2 inh 8.9µM
OCC(Cc1ccco1)Cn1ccnc1-c1ccccn1 (stereo not given)	none
O=C(Nc1ccccc1F)N1CCC(N2C(=O)C3(CCCCC3)C2c2ccncc2)CC1 (stereo not given)	Pf Dd2 inh 4.5µM
Cc1ccc(C(=O)N2CCC(c3c[nH]c4ccccc34)(c3c[nH]c4ccccc34)CC2)cc1	Pf Dd2 inh 2µM
CCN(Cc1ccccc1)C(=O)CCC[C@H]1NC[C@@H]2CC1CN(Cc1ccccc1)C2	Pf Dd2 inh 13µM
CCN1CCN(CCCNC(=O)c2cnn(-c3ccccc3)c2C2CCN(C(=O)OC(C)(C)C)CC2)CC1	none
O=C(COc1ccccc1)N1CCOC[C@H](Oc2ccccc2)C1	none
CCc1nc(CN(C)C(=O)C2CCCN2C(=O)C2CCCCC2)no1 (stereo not given)	none
CCc1nc(-c2c3n(c(=O)n(Cc4ccc(F)cc4F)c2=O)CCCC3)no1	none
CCCNC(=O)CCc1ccnc(N2CCOCC2)c1	none
COc1ccc(-c2noc(CC3CCN(C(=O)CCc4ccccc4)CC3)n2)cc1	Pf Dd2 inh 11µM
CCS(=O)(=O)c1ncc(N(Cc2ccco2)Cc2sccc2C)c(C(=O)Nc2cc(C)ccc2C)n1	Pf Dd2 inh 5.6µM
COC(=O)[C@@H]1Cc2c([nH]c3ccccc23)[C@H]2C[C@@H](NCCNC(C)=O)C[C@@H](c3ccc(C)cc3)N21	none
COc1ccc(OC)c(NC(=O)C2CCCCC(=O)N2)c1 (stereo not given)	none
CCN(CC)C(=O)Cn1cc(SCC(=O)Nc2cccc(C)c2)c2ccccc21	none
CCS(=O)(=O)N1CC[C@H]2C(=O)NCCCCCCN(Cc3ccncc3)[C@@H]2C1	none
N#Cc1cccc(CN2Cc3[nH]cnc3C[C@H]2C(=O)NCc2ccco2)c1	none
NC(=O)NCC(=O)N1CCc2c(cccc2S(=O)(=O)N2CCOCC2)C1	none
COC(=O)Cc1c(C)c2ccc3c(c2oc1=O)CN(Cc1ccccc1Cl)CO3	Pf Dd2 inh 7.08µM
CCn1ncc(N2CCCC(CC(=O)Nc3cc(OC)cc(OC)c3)C2)cc1=O (stereo not given)	none
COc1ccc(S(=O)(=O)N2CCCC(Cn3cnc4cccnc43)C2)cc1OC (stereo not given)	none
Cc1ccc(Cl)cc1NC(=O)c1nnn(Cc2ccccc2)c1N	Pf Dd2 inh 1.1µM
CCOC(=O)c1cnc2c(C)c(Cl)ccc2c1Nc1ccc(C)cc1C	none
Cc1ccc(C)c(NC(=O)c2nc(S(C)(=O)=O)ncc2N(Cc2ccc(C(C)(C)C)cc2)Cc2ccco2)c1	Pf Dd2 inh 2.5µM
CNC(C)c1ccccc1 (stereo not given)	none
CCOC(=O)c1cc(S(=O)(=O)N2CCN(c3cccc(OC)c3)CC2)[nH]n1	none
Cn1ccc(C(=O)N2CCCC(CCc3ccccc3C(F)(F)F)C2)n1 (stereo not given)	none
COc1ccccc1NC(=O)Nc1cccc(-c2nnc3n2CCCC3)c1	none
O=C(Nc1ccc(F)cc1F)N[C@H]1C[C@H]2C(=O)NC[C@@H](CCC(=O)N3CCCCC3)N2C1	none
NC(=O)c1ccc(-c2nc3c([nH]2)CN(C(=O)CN2CCOCC2)CC3)cc1	none
Cc1ccc(-n2ncc(C(=O)NCc3ccccn3)c2C2CCN(C(=O)OC(C)(C)C)CC2)c(C)c1	none
